From PubChem BioAssay AID624291 (National Center for Advancing Translational Sciences (NCATS), 2012)
Among all 350,000 compounds or so, about 220 (0.063%) were called active. Not shown: some 4% with an inconclusive outcome. Only a selection was taken, and actives are over-represented in it overall. Values without a mark were called inactive. The call rests on the fitted dose curve; in most records, active means well fitted activation curve with a large enough effect; inconclusive means small, poorly fitted or top-dose-only effect; inactive means no such curve, though single readings can be large or run the other way.

Assay: qHTS for Activators of Integrin-Mediated Alleviation for Muscular Dystrophy; further: nearly all actives have a fitted effect of over 60% in size;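 on activation: 100% = response of the positive control SU9516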
Details: alpha7betagal myoblasts, beta-gal FDG fluorescence, 48 h; series mostly up to 38.3 µM; activation: at the top concentration
Excerpt: Integrins are a diverse family of transmembrane cell surface receptors that mediate interactions between cells and the extracellular matrix. These heterodimeric proteins are composed of alpha and beta subunits and the a7b1 interacts with laminin in the extracellular matrix and actin of the cell cytoskeleton. Both chains contribute to ligand binding, but the alpha chain mediates the specificity of the interaction. The alpha7beta1 integrin is a major laminin receptor in skeletal, cardiac and vascular smooth muscle. Mutations in the alpha7 integrin gene are responsible for muscular dystrophy in both humans and mice. The alpha7beta1 integrin is also a major modifier of muscle disease progression in various muscle diseases including Duchenne muscular dystrophy, Fukuyama muscular dystrophy and merosin deficient congenital muscular dystrophy type 1A. […] Transcriptional regulation of the alpha7 integrin gene is poorly understood and probably involves multiple transcription factors. The goal of identifying small molecules that enhance alpha7 integrin expression is two-fold: firstly, such molecules would help us gain insight into the complex transcriptional control of alpha7 integrin. It is known that alpha7 integrin expression is tightly controlled during various stages of development, disease and in response to external stimuli. The second goal of the project is to translate the above finding into a therapeutic strategy for muscular dystrophy. […] Thus this project aims to discover small molecule probes that would not only help in gaining a better understanding of the complex regulatory mechanism of alpha7 integrin expression, but also lead to development of pharmacological agents to fight muscular dystrophy. NIH Chemical Genomics Center [NCGC] NIH Molecular Libraries Probe Centers Network [MLPCN] MLPCN Grant: NS058429 Assay Submitter (PI): Dean Burkin, University of Nevada School of Medicine
A total of 250 alpha7betagal+/- myoblasts at passage 13 were dispensed using a mulitdrop from Thermo into black low base tissue culture treated microclear aurora plates in 6 ul media containing DMEM without phenol, 5% FBS, 1x GluMax and 1x Penicillin/Streptomycin. The plates were incubated 16-24 hr at 37C, 5% CO2, 95% humidity covered with low evaporation stainless steel lids from Kalypsys. Compounds were then dispensed using a Kalypsys pintool to deliver 23 nl/well compounds in DMSO (diluted into 6 uL resulting in a 1:260 dilution of compound). The control compound used was the cdk2 inhibitor SU9516 from Tocirs (found in the initial LOPAC screen). The plates were incubated for 48 hours at 37C, 5% CO2, 95% humidity using the same stainless steel lids. After incubation with compound, 5 ul of the media was aspirated using the Kalypsys washer/dispenser and 3 ul of the Mammalian Protein Extraction Reagent (MPER) lysis buffer (Thermo Fisher) was added. The plates were spun at 2000 rpms to remove bubbles and an initial capture was acquired on the Viewlux (Perkin Elmer) with exciation at 480 nm and emission at 540 nm for 25 seconds to omit any auto fluorescent compounds. The plates were then incubated for 10 minutes at room temperature. After incubation, 3 ul of 125 uM Fluorescein di-galactoside (FDG) (Marker Gene Technologies) diluted in PBS with 2 mM MgCl2 and 0.2% betamercaptoethanol (BME) was added, the plates were spun at 2000 rpms and incubated for 30 minutes at room temperature. The plates were again read on the Viewlux with exciation at 480 nm and emission at 540 nm for 25 seconds.
Potency means the concentration at half of the fitted maximal effect.

Row | SMILES | activation | Potency
1 | O=S1(=O)CCN(C2CCCCCCCCCCC2)CC1 | 5.58% | 
2 | Cc1ccc(-c2ccc(CN3C(C)C(=O)N(Cc4cn(CCC5OCCCO5)nn4)CCS3(=O)=O)cc2)cc1 (centres undefined) | 2.44% | 
3 | COc1cccc(N2C(=O)CC(N3CCN(S(=O)(=O)c4ccccc4)CC3)C2=O)c1 (centres undefined) | -6.38% | 
4 | CC1(c2cccc(N)c2)OCCO1 | 4.71% | 
5 | CCOC(=O)C=Cc1ccc(C(=O)OCC)[nH]1 | -34.3% | 
6 | O=C(c1ncn2c1c(=O)[nH]c1ccccc12)N1CCc2ccccc2C1 | 5.05% | 
7 | O=C(NCCc1cccc(F)c1)C1CC(O)CN1C(=O)Nc1ccccc1 (centres undefined) | 3.57% | 
8 | COc1ccc(CC(NC(C)=O)C(=O)NC2CCN(C(=O)c3ccc(Cl)cc3)CC2)cc1 (centres undefined) | -8.42% | 
9 | Cc1ccc(-c2nc3ccc(Cl)cn3c2Cc2ccccc2)cc1 | 10.4% | 
10 | COc1ccc(Cn2c(=O)oc3ccccc32)cc1 | 20.9% | 
11 | COC(=O)C[C@H]1C[C@@H]2c3cc(NC(=O)Nc4ccccc4)ccc3O[C@@H]2[C@@H](CO)O1 | -4.07% | 
12 | C[C@H](CO)N1C[C@H](C)[C@H](CN(C)C(=O)c2ccncc2)OCc2ccccc2-c2c(n(C)c3ccccc23)C1=O | -13% | 
13 | CCCCCCN1C[C@H](O)[C@@H](n2cc(C3CC3)nn2)C[C@@H]1c1ccc(Cl)cc1 | 7.37% | 
14 | c1ccc(Cn2nnc3c(NCC4CC4)ncnc32)cc1 | -2.86% | 
15 | O=C(c1ccc(CS(=O)Cc2ccccc2Cl)o1)N1CCN(c2ccccc2)CC1 (centres undefined) | -8.87% | 
16 | Cc1nc(-c2ccc(F)cc2)c(CC(=O)N(C)CC(=O)Nc2c(C)cccc2C)s1 | 7.81% | 
17 | Cc1onc(-c2ccccc2)c1-c1nnc(COC(=O)c2ccc(N(C)C)cc2)o1 | -37.3% | 
18 | C[C@H]1CN([C@@H](C)CO)S(=O)(=O)c2ccc(Br)cc2O[C@H]1CN(C)C(=O)c1cnccn1 | -27.4% | 
19 | O=C(c1ccc(N2CCCC2=O)cc1)N1CCN(c2ccc(C(F)(F)F)cc2[N+](=O)[O-])CC1 | -30.8% | 
20 | CC1(C)CN(Cc2cccnc2)C(=O)[C@H]1CC(=O)Nc1ccc(Br)cc1 | 8.33% | 

Row | SMILES | activation | Potency
21 | NC1=CC(=O)C(=O)c2cccnc21 | -63.6% | 
22 | Cc1ccc([C@H]2C[C@H](O)[C@@H](n3cc(COC(=O)c4ccccc4)nn3)CN2C(=O)C2CCCCC2)cc1 | 12.2% | 
23 | CN1OC[C@@H]2CN[C@H](c3ccc(-c4ccccc4)cc3)C[C@@H]21 | -9.06% | 
24 | N#Cc1ccc(OCC(=O)Nc2nc(-c3ccccn3)cs2)cc1 | -39.2% | 
25 | COc1ccc(CCNC(=O)CN(c2ccccc2)S(=O)(=O)c2ccccc2)cc1 | 3.57% | 
26 | O=C(NCc1nnnn1-c1ccc(Cl)cc1)c1ccc([N+](=O)[O-])o1 | -58.1% | 
27 | O=C(Nc1ccc(Cl)cn1)c1ccccc1-c1ccccc1 | -8.37% | 
28 | CSc1ncnc2c1ncn2CCCNCc1cccs1 | -9.79% | 
29 | COc1ccc(NC2CCCN(C(=O)c3ccccc3-c3ncc[nH]3)C2)cc1 (centres undefined) | 12.6% | 
30 | COc1ccc(C)cc1S(=O)(=O)Nc1cc2c3c(c1)CCC(=O)N3CCC2 | 4.85% | 
31 | O=C1CCc2cc(S(=O)(=O)Nc3ccc(C(F)(F)F)cc3)cc3c2N1CC3 |  | 11.2 µM (active)
32 | CC(=O)NC(Cc1ccc(F)c(F)c1)C(=O)NC1CCN(C(=O)c2ccc(C)cc2)CC1 (centres undefined) | -16.1% | 
33 | CCOC(=O)c1c(C)[nH]c(C)c1C(=O)COC(=O)/C=C/c1cccc([N+](=O)[O-])c1 | 4.11% | 
34 | COc1cccc(N2CCN(C3CC(=O)N(c4ccc(Cl)cc4)C3=O)CC2)c1 (centres undefined) | -12.2% | 
35 | C[C@H](O)[C@@H]1C(=O)N2CCc3c([nH]c4ccccc34)[C@@H]2C[C@@H]1N(C)C(=O)Nc1ccc(F)cc1 | 4.41% | 
36 | COc1cc(C(=O)N2CCOC23CCN(Cc2ccccc2)CC3)cc(OC)c1OC | -6.04% | 
37 | CC(=O)Nc1ccc(NC(=O)[C@@H](NC(=O)c2cccc(C)c2)C(C)C)cc1 |  | 5.62 µM (active)
38 | Cc1ccc(-c2nc(C)sc2CC(=O)OCC(=O)Nc2c(F)cccc2F)cc1 |  | 12.6 µM (active)
39 | CSc1ncnc2c1ncn2CCCNCC1CCCCC1 | -8.29% | 
40 | Cc1cc(C)c2c(=O)n3c(nc2c1)C(CC(C)C)NC(=O)c1cc2ccccc2cc1-3 (centres undefined) | 14.1% | 

Row | SMILES | activation | Potency
41 | COc1ccc(CNS(=O)(=O)c2cc3c4c(c2)CCN4C(=O)CC3)cc1 | 20.1% | 
42 | Cc1sc2nc(-c3ccccc3F)oc(=O)c2c1C | -16.1% | 
43 | Cc1nc(-c2ccc(F)cc2)c(CC(=O)Nc2cccc(S(=O)(=O)N3CCOCC3)c2)s1 | -5.59% | 
44 | O=C(CN1C(=O)NC2(CCc3ccccc32)C1=O)NC1CCCCC1 (centres undefined) | -11% | 
45 | COc1ccccc1NC(=O)C(CC(=O)O)Cc1cc(C)cc(C)c1 (centres undefined) | -10.1% | 
46 | O=C(c1cccs1)N1C[C@H](n2cc(C3CC3)nn2)[C@@H](O)C[C@@H]1c1ccccc1 | 14.6% | 
47 | COc1cccc(N2C(=O)CC(N3CCc4ccccc4C3)C2=O)c1 (centres undefined) |  | 10 µM (active)
48 | COc1cccc(OCC(=O)NCCS(=O)(=O)N2CCN(c3ccccc3)CC2)c1 | -8.47% | 
49 | CCCCN1C(=O)C(CC(=O)NCc2cccs2)CC(C(=O)N2CCOCC2)=C1C (centres undefined) | 6.71% | 
50 | O=C1[C@H]2[C@@H](c3ccc(C(F)(F)F)cc3)N[C@]3(CCCN(Cc4ccc(Br)cc4)C3=O)[C@H]2C(=O)N1Cc1ccccc1 | -57.5% | 
51 | O=c1[nH]c2ccccc2n1C1CCN(CCOc2ccccc2)CC1 | -61.8% | 
52 | C[C@H]1CN([C@@H](C)CO)C(=O)CCCn2nncc2CO[C@@H]1CN(C)Cc1ccc(Oc2ccccc2)cc1 | -10.8% | 
53 | CC(C)NC(=O)Nc1ccc2c(c1)C(=O)N([C@H](C)CO)C[C@H](C)[C@@H](CN(C)Cc1ccc(C(F)(F)F)cc1)OCCCC[C@@H](C)O2 | 2.43% | 
54 | C[C@@H]1CN([C@H](C)CO)C(=O)CCCn2nncc2CO[C@@H]1CN(C)S(=O)(=O)c1cccc(C#N)c1 | 7.94% | 
55 | CC(C)N=C1CCCC1C(=S)SSC(=S)C1CCCC1=NC(C)C (centres undefined) | -59.1% | 
56 | CN1CCN(c2ccncc2S(=O)(=O)N2CCCC2)CC1 | -15.2% | 
57 | Cc1ccc([C@H]2N[C@]3(CCCN(CC4CCCCC4)C3=O)[C@H]3C(=O)N(Cc4ccccc4)C(=O)[C@@H]23)cc1 | -6.15% | 
58 | CCN(CC)C(=O)C1=C(C)N(Cc2ccc(OC)cc2)C(=O)C(CC(=O)NCCCCc2ccccc2)C1 (centres undefined) | -20.6% | 
59 | Cc1ccc(S(=O)(=O)N(CCc2ccccc2)c2ccc3c(c2)C2CC3CCN2C(=O)OCc2ccccc2)cc1 (centres undefined) | 27.3% | 
